From PubChem BioAssay (NCI)
The panel holds about 83,000 compounds, 20% with a hit somewhere; the sample as a whole holds those more often.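 48-hour exposure, single concentration, 96-well plates; percent growth endpoint where 0 means no net growth. Active: below 10.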 Unmarked numbers belong to inactive results. Calls of active or inactive are those of the source.

tested on: HOP-62 NSCLC; assay: NCI-60 one-dose screen, 48 h (100 = growth as untreated, 0 = no growth, -100 = all killed); conditions: 10 µM unless noted

**Q.** With `Cc1ccc(OCCOCCOCCOCCOc2ccc(C)n(O)c2=S)c(=S)n1O` as the compound, how does the growth read?
**A.** -0.489% (active)

**Q.** `CCN(CC)CCCC(Nc1c2ccc(Cl)cc2nc2ccc(OC)cc12)c1ccncc1` (stereo not given) was tested. Which growth did it give?
**A.** 83.4%

**Q.** `COc1cccc(C2C3=C(COC3=O)N(CCO)c3cc4c(cc32)OCCO4)c1` (stereo not given) was tested. Which growth did it give?
**A.** 23.4%

**Q.** How did the growth turn out when `CN(C)CC1C(=O)O[C@H]2[C@H]1CC/C(COC(=O)NCc1ccc(Cn3c(=O)sn(CCCI)c3=O)cc1)=C\CC[C@@]1(C)O[C@@H]21` (stereo not given in full) was run?
**A.** 83.8%

**Q.** `CC(C)=CC(=O)C1C(=O)c2ccccc2C1=O` was tested. Which growth did it give?
**A.** 102%

**Q.** `Cn1cc(-c2ccc3c(Nc4cccc(NC(=O)Nc5cccc(F)c5)c4)ncnc3c2)cn1` was tested. Which growth did it give?
**A.** 42.8%

**Q.** How did the growth turn out when `COc1cc2c(c(OC)c1OC)C(=O)CC(c1cccc(C(=O)Nc3ccc(Br)cc3)c1)O2` (stereo not given) was run?
**A.** 86%

**Q.** For `COc1cc2nc3cc([N+](=O)[O-])ccc3c(NCCCNCCO)c2cc1OC`, which growth is on record?
**A.** -60.6% (active)

**Q.** How did the growth turn out when `CCOC(=O)C1=CCC(n2cc(F)c(=O)[nH]c2=O)O1` (stereo not given) was run?
**A.** 122%

**Q.** How did the growth turn out when `Cc1nc2sc(C(=O)Nc3ccccc3)c(N)c2cc1C(O)c1ccccc1` (stereo not given) was run?
**A.** 39.6%

**Q.** For `C=C(CNCCO)[C@@H]1CC[C@]2(CO)CC[C@]3(C)[C@H](CC[C@@H]4[C@@]5(C)CCC(NCCO)C(C)(C)[C@@H]5CC[C@]43C)[C@@H]12` (stereo not given in full), which growth is on record?
**A.** 93.4%

**Q.** Which growth does the source give for `COC(=O)CCc1c(/C=C2\N=C(c3ccc[nH]3)C=C2OC)[nH]c(C)c1C(=O)OCc1ccccc1` here?
**A.** -3.97% (active)

**Q.** How did the growth turn out when `CSc1nc(N)c2c(n1)NC(c1ccccc1)C1CCc3ccccc3C1=N2` (stereo not given) was run?
**A.** 64.4%

**Q.** `CC(CN)[C@@H]1CC[C@]2(CO)CC[C@]3(C)[C@H](CC[C@@H]4[C@@]5(C)CCC(NCCO)C(C)(C)[C@@H]5CC[C@]43C)[C@@H]12` (stereo not given in full) was tested. Which growth did it give?
**A.** 86.6%

**Q.** With `O=S(=O)(c1ccc(NCSc2nc3ccccc3s2)cc1)c1ccc(NCSc2nc3ccccc3s2)cc1` as the compound, how does the growth read?
**A.** 66.4%

**Q.** Which growth does the source give for `COc1ccc(Cn2cc(C(=O)N=Nc3c(O)[nH]c4ccc(Br)cc34)nn2)cc1` here?
**A.** 111%

**Q.** With `Oc1ccc(C(c2ccc(O)cc2)c2ccc(Cl)cn2)cc1` as the compound, how does the growth read?
**A.** 61.9%

**Q.** How did the growth turn out when `O=C(Nc1cccc(Cn2c(=O)[nH]c3ccc(Oc4ncccn4)cc3c2=O)c1)c1cccc(Cl)c1` was run?
**A.** 79.3%

**Q.** With `Cc1ccc(C(=O)Nc2ccc(CN3CCN(C)CC3)c(C(F)(F)F)c2)cc1C#Cc1cnc(N)c2ccccc12` as the compound, how does the growth read?
**A.** 15%

**Q.** `C[C@H]1c2ccccc2CN1CCCOc1cc2c(cc1OCC1CC1)C1(CCCC1)C(N)=N2` was tested. Which growth did it give?
**A.** 82%

**Q.** Which growth does the source give for `CC1=C2[C@@H](CC1)[C@]1(C)O[C@@](C(C)C)(C[C@H]1OC(=O)CO)[C@H]2OC(=O)CCCc1ccccc1` here?
**A.** 39.5%

**Q.** With `Oc1ccc(Cc2ccc(O)c3ncccc23)c2cccnc12` as the compound, how does the growth read?
**A.** -2.91% (active)

**Q.** With `C=C(c1ccc(OC)c(/C=C/C(=O)c2cc(OC)c(OC)c(OC)c2)c1)c1cc(OC)c(OC)c(OC)c1` as the compound, how does the growth read?
**A.** 11.5%

**Q.** For `COc1ccc(-c2nc(SCCC(C)C)nc(N/N=C(/C)c3ccc(N)cc3)c2C#N)cc1`, which growth is on record?
**A.** 89.9%

**Q.** Which growth does the source give for `CCCCC1=C(Br)C(=O)c2ncccc2C1=O` here?
**A.** 91.3%

**Q.** For `COc1ccc(/C(C)=C(\c2ccc(Cl)cc2)c2ccc(OCCCN(C)C)cc2)cc1`, which growth is on record?
**A.** 101%

**Q.** How did the growth turn out when `CC(=O)/C(Br)=C/c1ccc(Br)o1` was run?
**A.** 137%

**Q.** With `CC(C)n1nc(-c2ccc3oc(N)nc3c2)c2c(N)ncnc21` as the compound, how does the growth read?
**A.** -25.5% (active)

**Q.** How did the growth turn out when `CCCNNC(=O)c1ccc(CNC(=O)/C=C/c2ccccc2)cc1` was run?
**A.** 20.3% [2.5 µM]

**Q.** With `O=C(Nc1ncc(Cc2ccc(Cl)cc2)s1)C1=NCCCCN1` as the compound, how does the growth read?
**A.** 108%

**Q.** Which growth does the source give for `COc1cc2c(c(OC)c1OC)CCC(c1cccc(C(=O)Nc3ccc([N+](=O)[O-])cc3)c1)O2` (stereo not given) here?
**A.** 76.7%

**Q.** For `C=CCn1c(SCC(=O)Nc2ccc(C(=O)/C=C/c3ccc(Cl)cc3)cc2)nnc1-c1ccccc1`, which growth is on record?
**A.** 97%

**Q.** Which growth does the source give for `c1ccc(Cn2cc3c(c2)-c2nc(Nc4ccccc4)ncc2CC3)cc1` here?
**A.** 85.8% [100 µM]

**Q.** `Clc1nc(N2CCC[N+]3(CC2)CC[N+]2(CCCNCC2)CC3)nc(N2CCC[N+]3(CC2)CC[N+]2(CCCNCC2)CC3)n1` (stereo not given) was tested. Which growth did it give?
**A.** 91.1%

**Q.** For `C#C[C@]1(O)CC[C@H]2[C@@H]3CC=C4c5sc(-c6ccccc6)nc5CC[C@]4(C)[C@H]3CC[C@@]21C`, which growth is on record?
**A.** 99.5%
